Source: PubChem BioAssay AID1159580 (chemical genetic matrix, 2015)
About 2,000 (36%) of roughly 5,500 compounds were called active. About 18% were inconclusive and are not listed. Cut-off read from the data, not from the text of the source: active = normalized growth mostly below about 0.91 (no sharp cut-off); inconclusive = no clear call, values can overlap the other calls; inactive = mostly above about 0.92. The list shows a part of the results.

Assay: chemical genetic growth profiling, strain panel (AID 1159580);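 note: tested at 20 µM; growth read once vehicle control cultures reached saturation at 30 °C; 1 = growth at the plate median or of vehicle wells; lower values mean less growth of the strain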
Settings: growth OD

Measured: normalized growth

N#CC(c1ccccc1)N1CCCCC1 (stereo not drawn)
inactive: S. cerevisiae deletion strains, locus YAL013W, strain DEP1, hits give low values 1.04 | S. cerevisiae deletion strains, locus YBR229C, strain ROT2, hits give low values 0.995 | S. cerevisiae deletion strains, locus YDL101C, strain DUN1, hits give low values 1 | S. cerevisiae deletion strains, locus YDL134C, strain PPH21, hits give low values 0.99 | S. cerevisiae deletion strains, locus YDR150W, strain NUM1, hits give low values 0.964 | S. cerevisiae deletion strains, locus YEL061C, strain CIN8, hits give low values 1.02 | S. cerevisiae deletion strains, locus YGR078C, strain PAC10, hits give low values 1 | S. cerevisiae deletion strains, locus YHR030C, strain SLT2, hits give low values 1.04 | S. cerevisiae deletion strains, locus YHR087W, strain rtc3, hits give low values 0.995 | S. cerevisiae deletion strains, locus YJR043C, strain POL32, hits give low values 0.994 | S. cerevisiae deletion strains, locus YJR075W, strain HOC1, hits give low values 0.984 | S. cerevisiae deletion strains, locus YKL190W, strain CNB1, hits give low values 0.99 | S. cerevisiae deletion strains, locus YLR039C, strain RIC1, hits give low values 0.969 | S. cerevisiae deletion strains, locus YLR058C, strain SHM2 (second series), hits give low values 0.987 | S. cerevisiae deletion strains, locus YLR085C, strain ARP6, hits give low values 1.02 | S. cerevisiae deletion strains, locus YLR262C, strain YPT6, hits give low values 1.02 | S. cerevisiae deletion strains, locus YML094W, strain GIM5, hits give low values 1.02 | S. cerevisiae deletion strains, locus YMR219W, strain ESC1, hits give low values 1.01 | S. cerevisiae deletion strains, locus YMR263W, strain SAP30, hits give low values 1.01 | S. cerevisiae deletion strains, locus YMR307W, strain GAS1, hits give low values 0.928 | S. cerevisiae deletion strains, locus YNL153C, strain GIM3, hits give low values 1 | S. cerevisiae deletion strains, locus YNL298W, strain CLA4 (second series), hits give low values 0.985 | S. cerevisiae deletion strains, locus YNL322C, strain KRE1, hits give low values 1.01 | S. cerevisiae deletion strains, locus YNR030W, strain Alg12, hits give low values 1 | S. cerevisiae deletion strains, locus YPL055C, strain LGE1, hits give low values 1.03 | S. cerevisiae deletion strains, locus YPL241C, strain CIN2, hits give low values 0.975 | S. cerevisiae deletion strains, locus YPR135W, strain CTF4, hits give low values 1.19 | S. cerevisiae strains, strain wild type, hits give low values 0.985
